ALR H2O2 inh: human ALR oxidase inhibition via reduced H2O2; 290,000 compounds, 3.8% hits; P55789; inhibition, % (concentration not given with the values); purified ALR, DTT oxidation, H2O2 HRP-luminol luminescence;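 active = mean replicate inhibition above about 79%, with every replicate also reaching it, limit read from the data; inconclusive = only one of the two criteria met; inactive = mean below limit and not every replicate reaching it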
Efflux pump mplx: antifungal efflux pump inhibition, Nile Red retention; AID 485275; S. cerevisiae Candida pump triplex; 330,000 compounds, 0.44% hits; inhibition, % at 10 µM;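 active = plate passing quality check with inhibition over a set limit, or well fluorescence over plate mean plus 4 SD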;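 also: Nile Red retained in pooled yeast measured as flow cytometry median fluorescence; higher means more Nile Red kept so more efflux inhibition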
VLA-4 inh: inhibition in a human VLA-4 binding assay | inhibition, % (about 7 µM as worked out from the volumes in the protocol) | P13612 | 330,000 compounds, 0.2% hits | VLA-4 expressing cells, ligand binding flow cytometry; in the data active = inhibition above about 50%
AHR act: human AHR activation; P35869; AHR-responsive luciferase reporter cells, luminescence; activation, % at 5 µM; 320,000 compounds, 2.5% hits; AID 2796; in the data active = activation above about 47%
SUMO Mot1 rescue: SUMOylation pathway inhibition by Mot1-301 growth rescue. growth rescue, % at 18.8 µM. AID 2716. S. cerevisiae Mot1-301 growth rescue, ATP luminescence, 38.5C; percent above DMSO median, 100 means doubled. 320,000 compounds, 1% hits;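 active = every valid replicate shows activation above 250% relative to neutral control wells; inactive = the rest, any valid replicate at or below 250%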
Bfl-1 A1 inh: inhibitors of the anti-apoptotic protein A1, read as caspase activation. MEF A1-2A-BIM cells, Caspase-Glo 3/7 luminescence, 3 h; percent of clofoctol response, vehicle zero. caspase activation, % (test concentration not listed). 330,000 compounds, 0.066% hits;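 active = over half of replicate activation scores above 10%, or exactly half above 10 with the replicate mean above 10; inconclusive = replicate mean below 10 yet half the replicates above 10; inactive = over half of replicates below 10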
Large screens that a line does not name were inactive. Most compounds without a hit are left out; they make up all but 7.2% or so of the library.

Cc1ccc(NC(=O)CSc2n[nH]c(=O)n2C2CC2)cc1S(=O)(=O)N1CCOCC1	none
COc1ccc(OC)c(-c2csc(NC(=O)CSCC(=O)Nc3cc(C)on3)n2)c1	none (no result: ALR H2O2 inh)
CCc1sc(C(=O)Nc2cccc(C(C)=O)c2)cc1C	none
NC(=O)c1ccc(NC(=O)CSc2nnc(-c3cccnc3)n2Cc2ccco2)cc1	ALR H2O2 inh 97
Cc1cccc(NC(=O)c2cnc3sccn3c2=O)c1	AHR act 67.7
COc1ccc(-c2oc3c(OC)c(OC)c(OC)c(O)c3c(=O)c2OC)cc1OC	SUMO Mot1 rescue active
CCC(Oc1ccccc1)C(=O)N1CCN(S(=O)(=O)c2ccccc2)CC1 (centres undefined)	none
Cc1cc(N/N=C/c2ccc(O)cc2O)nc(N2CCOCC2)n1	ALR H2O2 inh 96.9
COc1ccc(S(=O)(=O)N2CCOCC2)cc1NC(=O)CN1CCC(Cc2ccccc2)CC1	none
O=C(Nc1cc(C(F)(F)F)ccc1-n1cncn1)c1cn2ccccc2n1	AHR act 77.9
COc1ccccc1NC(=O)CSc1nnc(Cc2cccs2)n1C	none
O=C(/C=C/c1cccs1)N1CCC2(CC1)Oc1ccc(Cl)cc1C(=O)C21CC(c2ccc(Cl)cc2)=NO1 (centres undefined)	none
CC(=O)N1CCC(N(CCN2CCOCC2)C(=S)Nc2cc(C)ccc2C)CC1	none
CCOC(=O)c1sc(S(C)(=O)=O)c2c1CCc1conc1-2	ALR H2O2 inh inconclusive
OC(CN1CCCCC1)CN(c1ccccc1)c1ccccc1 (centres undefined)	ALR H2O2 inh 98.3
Cc1ccc(N2C(=O)CSC2c2ccccn2)cc1Cl (centres undefined)	ALR H2O2 inh 98.8
O=C(c1ccccc1)C(CCC(CN1CCOCC1)C(=O)c1ccccc1)CN1CCOCC1 (centres undefined)	ALR H2O2 inh 97.9
O=C(CSCc1ccco1)NC1CCCC1	ALR H2O2 inh 98.9
CCCNC(=O)c1ccc2c(=O)c(O)c(-c3ccc(F)cc3)[nH]c2c1	AHR act 69.7
O=C(Nc1cccnc1)c1ccc2snnc2c1	ALR H2O2 inh inconclusive
CCC(=O)N1CCC2(CC1)Oc1ccc(Cl)cc1C(=O)C21CC(c2cccnc2)=NO1 (centres undefined)	none
c1ccc2c(c1)-c1cccc3c1c-2cc1ccccc13	AHR act 101.8
CCn1c2c(c3cc(Cl)ccc31)CCCC2=O	none
O=C(COc1ccccc1C(=O)N/N=C\c1ccc(O)c(O)c1)N/N=C/c1ccc(O)c(O)c1	ALR H2O2 inh 99
Cc1c(Cl)cccc1S(=O)(=O)Nc1ccnn1C	none
CC1CCC(NC(=O)COC(=O)CNC(=O)c2ccc3ccccc3c2)CC1 (centres undefined)	none (no result: ALR H2O2 inh)
CC(=O)Nc1ccc(C(=O)Nc2ccc3c(c2)OCO3)cc1	none
Cc1nnc2sc(SCC(=O)Nc3ccc(Cl)cc3)nn2c1=O	ALR H2O2 inh 93.0
COCCn1c(SCC(=O)NNC(=O)c2ccccc2)nc2ccccc2c1=O	none (no result: ALR H2O2 inh)
Cc1ccc(NC(=S)N/N=C/c2c(C)[nH]c3ccccc23)cc1	AHR act 75.3
O=C(CCC1N=C2c3ccccc3N=C(SCc3ccc(F)cc3)N2C1=O)NCc1ccco1 (centres undefined)	none
C=CCn1c(O)c(N=NC(=S)Nc2cccc(OC)c2)c2ccccc21	AHR act 61.4
COc1cc(Cl)ccc1NC(=O)COc1ccccc1C(=O)NN	AHR act 77
O=C(c1cc(-c2ccco2)nc2ccccc12)N1CCCC(C(F)(F)F)C1 (centres undefined)	none (no result: ALR H2O2 inh)
CCN(CC(=O)Nc1cc(Cl)ccc1C)c1ncnc2sc(C)c(C)c12	none (no result: ALR H2O2 inh)
CCN(CC(=O)Nc1ccc(NC(C)=O)cc1)C(=O)c1cc(C)on1	none
CCCCNC(=O)c1onc(CCl)c1C(=O)OC	ALR H2O2 inh 97 (no result: Efflux pump mplx, VLA-4 inh)
O=c1c2ccccc2cnn1Cc1n[nH]c(=S)n1C1CC2CCC1C2 (centres undefined)	ALR H2O2 inh 86
COc1ccccc1C(=O)NC(=O)COc1cc(Cl)ccc1Cl	none
S=C(NCc1ccco1)Nc1ccc(Cl)c(Cl)c1	none
O=C(C1=C(O)C(=O)N(c2ncccn2)C1c1ccc(Cl)cc1)c1ccco1 (centres undefined)	AHR act 75 (no result: ALR H2O2 inh)
CC(=O)c1c(C)[nH]c(C(=O)Nc2cccc3ccccc23)c1C	AHR act 110.1
CCc1ccc(NC(=O)CSc2nnc(C)c(=O)n2N)cc1	ALR H2O2 inh 99
Cc1ccc2c(c1)N=C(c1ccccc1)CC(C(Cl)Cl)=N2	AHR act 62
COc1ccc(CNC(=O)c2c(-c3c(F)cccc3Cl)noc2C)cc1	none
O/C(=C\c1nc2ccccc2nc1/C=C(\O)c1ccccc1)c1ccccc1	AHR act 70.5
CCn1c(SCC(=O)N/N=C(\C)c2ccncc2)nnc1-c1ccc(C)cc1	none
COc1ccccc1CNC(=O)CN(Cc1ccc(Cl)cc1)S(C)(=O)=O	none
O=C(COc1ccccc1[N+](=O)[O-])NCC1COc2ccccc2O1 (centres undefined)	none
CC(C)C1C(C#N)=C(N)Oc2n[nH]c(-c3cccs3)c21 (centres undefined)	ALR H2O2 inh 82
CCOC(=O)CSCc1nc(-c2ccc(Cl)cc2)oc1C	none
COc1ccc(C(=O)NCCS(=O)(=O)N2CCc3ccccc3C2)cc1	SUMO Mot1 rescue 530
CC1CCCN(C(=S)Nc2ccc(Nc3ccccc3)cc2)C1 (centres undefined)	ALR H2O2 inh 99.3
O=C(CSc1nccc(=O)[nH]1)Nc1ccc(Br)c(Cl)c1	ALR H2O2 inh 98.3
COc1cc(C(=O)N/N=C/c2cccc(Oc3ccccc3)c2)ccc1O	ALR H2O2 inh 85 (no result: AHR act)
O=C(CSc1ccc2ccccc2n1)N/N=C/c1ccc(O)cc1	ALR H2O2 inh 99.3
COc1cc(OC)c(C(=O)NCc2cccnc2)cc1OC	none
S=C(Nc1ccc(Nc2ccccc2)cc1)N1CCN(c2ncccn2)CC1	ALR H2O2 inh 98.3
COc1ccc(NC(=S)N(CCc2c(C)[nH]c3ccc(C)cc23)Cc2cccs2)cc1	AHR act 64
CC(OC(=O)CC1CCCCC1)C(=O)Nc1cccc(C#N)c1 (centres undefined)	none
O=C1Nc2ccccc2N(O)N1c1ccc(Cl)c(Cl)c1	none
O=C(OCc1ccccc1)c1ccc2c(c1)-c1ccccc1C2=O	none
O=C(c1ccc(N2C(=O)CCC2=O)cc1)N1CCN(c2ccccc2)CC1	none (no result: SUMO Mot1 rescue)
Cc1ccc(C(=O)OC(C)C(=O)Nc2ccc3c(c2)OCO3)c(O)c1 (centres undefined)	none (no result: ALR H2O2 inh)
c1ccc(-c2cc3c(nn2)CCc2nonc2-3)cc1	AHR act 57
COc1ccc(-n2c(N)cc(=O)nc2SCC(=O)N2CCN(c3ccccc3)CC2)cc1	ALR H2O2 inh 99
COc1ccc(N2CCN(C(=O)CCNS(=O)(=O)c3ccc(C)cc3)CC2)cc1	ALR H2O2 inh 99
Nc1nc(N)c(N=Nc2ccc(Cl)cc2)c(=O)[nH]1	none (no result: SUMO Mot1 rescue)
CN(C)CCCN(Cc1ccccc1)C(=S)Nc1cccc(C(F)(F)F)c1	none

Compound activity deposited in PubChem by several laboratories.
